Experimental findings from PubChem BioAssay (EPA / NIEHS) are described below.

A short description of assay [1]: ATG_TCF_b_cat_CIS: Attagene CIS-FACTORIAL HepG2 Assay for human T-Cell-Factor with beta-catenin (TCF/b-cat) (AID 2282965; active = hit-call score of the fitted dose curve at least 0.9, where 1 is the maximum; inactive = score below 0.9). The conditions noted are these: HepG2 TCF/beta-catenin cis-reporter transcription, actives raise or lower the signal. In outline: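 Endogenous transcription factor activity is captured through cis-promoter reporter constructs transiently introduced into human HepG2 liver cells. Induced reporter mRNA is measured after 24 h and fitted bidirectionally relative to DMSO.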

The nature of assay [2]: ATG_TAL_CIS: Attagene CIS-FACTORIAL HepG2 Assay for human TAL Basal Promoter (AID 2282966; active = hit-call score of the fitted dose curve at least 0.9, where 1 is the maximum; inactive = score below 0.9;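 note: background control endpoint measuring basal TAL promoter reporter mRNA not a specific factor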). The conditions noted are these: HepG2 Attagene cis-factorial TAL promoter reporter; actives raise or lower the signal. A digest of the protocol:
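Endogenous transcription-factor activity is sensed in HepG2 cells through transfected cis-promoter reporter constructs. After 24 h dosing, reporter transcripts are quantified by RT-PCR and capillary electrophoresis. Gain or loss of signal is fitted relative to DMSO.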

A short description of assay [3]: ATG_TGFb_CIS: Attagene CIS-FACTORIAL HepG2 Assay for human Transforming Growth Factor (TGF) (AID 2282967; active = hit-call score of the fitted dose curve at least 0.9, where 1 is the maximum; inactive = score below 0.9). The conditions noted are these: HepG2 Attagene CIS TGFb reporter, mRNA transcription; actives raise or lower the signal. In outline:
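HepG2 cells transiently transfected with cis-promoter-driven multiple reporter units measure endogenous TF activity; reporter mRNA quantified at 24 h by RT-PCR, FAM labeling, HpaI digestion and capillary electrophoresis. Bidirectional fit vs DMSO.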

Assay [4] is described as follows: ATG_VDRE_CIS: Attagene CIS-FACTORIAL HepG2 Assay for human Vitamin D Receptor Element (VDRE) (AID 2282968; active = hit-call score of the fitted dose curve at least 0.9, where 1 is the maximum; inactive = score below 0.9). The conditions noted are these: HepG2 VDRE cis-reporter transcription, actives raise or lower the signal. A digest of the protocol: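 Measures endogenous factor activity through cis-element-driven reporter transcripts in transiently transfected HepG2. Cells are treated 24 h; reporter mRNA is quantified by RT-PCR and capillary electrophoresis; fitting is bidirectional.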

The target of assay [5] is Nuclear receptor subfamily 1 group I member 3 (Homo sapiens) (UniProt Q14994). The assay can be described thus: ATG_CAR_TRANS: Attagene TRANS-FACTORIAL HepG2 Assay for human Constitutive Androstane Receptor (CAR) (AID 2282969).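 Note: activators raise reporter mRNA above DMSO so AC50 marks induction.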 The conditions noted are these: HepG2 Attagene TRANS-FACTORIAL CAR reporter. In outline:
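Signal is reporter mRNA induction relative to DMSO, measured 24 h after dosing by RT-PCR with fluorescent primer extension and capillary electrophoresis. Human HepG2 liver cells carried transiently transfected chimeric NR-Gal4/GAL4-UAS reporter constructs.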

Assay [6] deals with Estrogen receptor (Homo sapiens) (UniProt P03372). The assay can be described thus: ATG_ERa_TRANS: Attagene TRANS-FACTORIAL HepG2 Assay for human Estrogen Receptor alpha (ERa) (AID 2282970). The conditions noted are these: HepG2 Attagene TRANS ERa GAL4 reporter, mRNA. In outline:
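Transfected HepG2 cells carrying GAL4-UAS-driven reporter units were dosed for 24 hours. Total RNA was reverse-transcribed, reporter sequences PCR-amplified, FAM-labelled, HpaI-digested and resolved by capillary electrophoresis. Increases over DMSO control defined activity.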

Assay [7] addresses X-box-binding protein 1 (Homo sapiens) (UniProt P17861). The assay can be described thus: ATG_Xbp1_CIS: Attagene CIS-FACTORIAL HepG2 Assay for human X-box Binding Protein 1 (XBP1) (AID 2282972; active = hit-call score of the fitted dose curve at least 0.9, where 1 is the maximum; inactive = score below 0.9). The conditions noted are these: HepG2 XBP1 cis-element reporter, Attagene multiplex; actives raise or lower the signal. A digest of the protocol:
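Changes in reporter transcript abundance, read by RT-PCR and capillary electrophoresis, reflect endogenous transcription factor activity. Transfected HepG2 cells received compound for 24 hours; DMSO defined baseline for bidirectional analysis.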

The nature of assay [8]: ATG_GAL4_TRANS: Attagene TRANS-FACTORIAL HepG2 Assay for GAL4 (Internal Marker) (AID 2282976). The conditions noted are these: HepG2 Attagene TRANS GAL4 internal marker reporter. In outline:
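Fluorescence from capillary electrophoresis of labelled RT-PCR products quantifies reporter mRNA induction after 24 h dosing of HepG2 cells carrying transfected GAL4-UAS reporter transcription units. Vehicle DMSO serves as baseline.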

Assay [9] concerns the target Glucocorticoid receptor (Homo sapiens) (UniProt P04150). The assay can be described thus: ATG_GR_TRANS: Attagene TRANS-FACTORIAL HepG2 Assay for human Glucocorticoid Receptor (GR) (AID 2282978).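 Note: activators score as hits since higher reporter transcript over DMSO is fitted.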 The conditions noted are these: HepG2 Attagene TRANS GR reporter, mRNA transcription. A digest of the protocol:
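Transient MRTU transfection of HepG2 (GAL4-UAS reporters, exogenous NR-GAL4 chimeras), 24 h dosing. Readout: reporter transcript via RT-PCR + capillary electrophoresis fluorescence. Positive direction vs DMSO baseline.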

The target in assay [10] is Oxysterols receptor LXR-beta (Homo sapiens) (UniProt P55055). In words: ATG_LXRb_TRANS: Attagene TRANS-FACTORIAL HepG2 Assay for human Liver X Receptor beta (LXRb) (AID 2282981). The conditions noted are these: HepG2 Attagene TRANS GAL4-LXRb reporter, mRNA. In outline:
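After 24 h of chemical treatment, transfected HepG2 cells yield total RNA; reporter cDNA is PCR-amplified, FAM-labelled, HpaI-cut and run on capillary electrophoresis. Signal reflects chimeric LXRb-Gal4 activity on GAL4-UAS reporters.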

Assay [11] concerns the target Hepatocyte nuclear factor 4-alpha (Homo sapiens) (UniProt P41235). The assay can be described thus: ATG_HNF4a_TRANS: Attagene TRANS-FACTORIAL HepG2 Assay for human Hepatocyte Nuclear Factor 4 alpha (HNF4a) (AID 2282982). The conditions noted are these: HepG2 HNF4a transactivation reporter, mRNA readout. A digest of the protocol:
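Multiplexed reporter assay: transfected HepG2, 24 h exposure, total RNA → oligo(dT) RT → PCR → 6-FAM extension → HpaI digest → CE fluorescence. DMSO = negative control.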

Assay [12] in a line: ATG_M_06_TRANS: Attagene TRANS-FACTORIAL HepG2 Assay for M06 Transcription Factor (Internal Marker) (AID 2282983). The conditions noted are these: HepG2 Attagene TRANS M06 internal marker reporter. A digest of the protocol:
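Human liver HepG2 cells bearing transiently transfected chimeric NR-GAL4 reporter units were treated with chemicals for 24 h. Total RNA was reverse-transcribed, reporter sequences amplified and labelled, then quantified by capillary electrophoresis. Activity was fitted upward relative to DMSO.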

The nature of assay [13]: ATG_M_32_TRANS: Attagene TRANS-FACTORIAL HepG2 Assay for M32 Transcription Factor (Internal Marker) (AID 2282984).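 Note: transcript level of a background control reporter unit measured by RT-PCR and capillary electrophoresis.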 The conditions noted are these: HepG2 Attagene TRANS M32 internal marker reporter. A digest of the protocol: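 Cell-based TRANS-format assay in HepG2: exogenous chimeric GAL4 reporter units transiently expressed, compounds applied 24 h. Reporter mRNA detected by RT-PCR plus capillary electrophoresis; this readout is an internal background marker.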

The target of assay [14] is Steroid hormone receptor ERR1 (Homo sapiens) (UniProt P11474). In words: ATG_ERRa_TRANS: Attagene TRANS-FACTORIAL HepG2 Assay for human Estrogen-Related Receptor alpha (ERRa) (AID 2282971). The conditions noted are these: HepG2 Attagene TRANS reporter, ERRa transactivation. A digest of the protocol:
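HepG2 cells were transiently transfected with multiple GAL4-UAS reporter units, then dosed with compound for 24 h. Total RNA was reverse-transcribed, reporter cDNA PCR-amplified and fluorescently labelled, and fragments resolved by capillary electrophoresis; induction was compared with DMSO.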

Assay [15] has as its target Androgen receptor (Homo sapiens) (UniProt P10275). The assay can be described thus: ATG_AR_TRANS: Attagene TRANS-FACTORIAL HepG2 Assay for human Androgen Receptor (AR) (AID 2282973). The conditions noted are these: HepG2 Attagene TRANS-FACTORIAL AR reporter transcription. A digest of the protocol:
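Transfected HepG2, 24 h treatment, chimeric NR-Gal4 driving GAL4-UAS reporters. mRNA induction by RT-PCR/capillary electrophoresis fluorescence; DMSO as negative control and baseline.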

Assay [16] can be described thus: ATG_M_19_TRANS: Attagene TRANS-FACTORIAL HepG2 Assay for M19 Transcription Factor (Internal Marker) (AID 2282974). The conditions noted are these: HepG2 Attagene TRANS-FACTORIAL M19 internal marker reporter. A digest of the protocol: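 24 h chemical exposure of transiently transfected HepG2 (MRTU library). RNA → oligo(dT) RT → PCR → 6-FAM labelling → HpaI cut → CE fluorescence. Positive-direction fit vs DMSO baseline; background internal-marker readout.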

The target in assay [17] is Estrogen-related receptor gamma (Homo sapiens) (UniProt P62508). In words: ATG_ERRg_TRANS: Attagene TRANS-FACTORIAL HepG2 Assay for human Estrogen-Related Receptor gamma (ERRg) (AID 2282977).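 Note: hits increase reporter signal over DMSO so potencies reflect activators.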 The conditions noted are these: HepG2 Attagene TRANS reporter, ERRg transactivation. In outline: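 Exogenous NR-Gal4 chimera activity was assessed in HepG2 cells bearing transfected GAL4-UAS reporters. After 24 h dosing, total RNA underwent RT-PCR, fluorescent primer extension and HpaI digestion before capillary electrophoresis, with gain of signal scored against DMSO.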

Assay [18] concerns the target Bile acid receptor (Homo sapiens) (UniProt Q96RI1). In words: ATG_FXR_TRANS: Attagene TRANS-FACTORIAL HepG2 Assay for Farnesoid X Receptor (FXR) (AID 2282979).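 Note: hits raise reporter mRNA above DMSO so AC50 marks FXR activation.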 The conditions noted are these: HepG2 Attagene TRANS FXR-GAL4 reporter transcription. In outline: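 Chimeric FXR-GAL4 activity in transiently transfected human HepG2 liver cells is scored as induction of reporter mRNA after 24 h of dosing. Detection uses RT-PCR with fluorescent labelling and capillary electrophoresis, with DMSO serving as baseline.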

In assay [19] the target is Nuclear receptor subfamily 4 group A member 2 (Homo sapiens) (UniProt P43354). In words: ATG_NURR1_TRANS: Attagene TRANS-FACTORIAL HepG2 Assay for human Nuclear Receptor Related Protein 1 (NURR1) (AID 2282985). The conditions noted are these: HepG2 Attagene TRANS reporter, mRNA readout. In outline:
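Measures transcriptional activation by an exogenous NR-Gal4 chimera in transfected HepG2 liver cells. After 24 h, reporter RNA is reverse-transcribed, amplified and resolved by capillary electrophoresis; DMSO defines baseline.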

Assay [20] addresses Oxysterols receptor LXR-alpha (Homo sapiens) (UniProt Q13133). The assay can be described thus: ATG_LXRa_TRANS: Attagene TRANS-FACTORIAL HepG2 Assay for human Liver X Receptor alpha (LXRa) (AID 2282980). The conditions noted are these: HepG2 Attagene TRANS reporter, LXRa transactivation. A digest of the protocol: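 Transient HepG2 transfectants, 24 h dosing, RT-PCR/CE mRNA reporter quantitation; gain-of-signal vs DMSO.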

Values joined by “and” are separate entries in the source; they are usually repeats but may differ in a detail not shown here. Identical values can stand only once. Results filed as inconclusive are left out. Some compounds were tested as several samples or in several runs, with calls that do not always agree. Active and inactive are the calls of the source. Rule for the calls, unless noted: active = hit-call score of the fitted dose curve at least 0.9, where 1 is the maximum; inconclusive = response in the unintended direction; inactive = score below 0.9.

Chain of Oxysterols receptor LXR-beta (Homo sapiens) (P55055 whole entry, looked up, the tested form may be a part): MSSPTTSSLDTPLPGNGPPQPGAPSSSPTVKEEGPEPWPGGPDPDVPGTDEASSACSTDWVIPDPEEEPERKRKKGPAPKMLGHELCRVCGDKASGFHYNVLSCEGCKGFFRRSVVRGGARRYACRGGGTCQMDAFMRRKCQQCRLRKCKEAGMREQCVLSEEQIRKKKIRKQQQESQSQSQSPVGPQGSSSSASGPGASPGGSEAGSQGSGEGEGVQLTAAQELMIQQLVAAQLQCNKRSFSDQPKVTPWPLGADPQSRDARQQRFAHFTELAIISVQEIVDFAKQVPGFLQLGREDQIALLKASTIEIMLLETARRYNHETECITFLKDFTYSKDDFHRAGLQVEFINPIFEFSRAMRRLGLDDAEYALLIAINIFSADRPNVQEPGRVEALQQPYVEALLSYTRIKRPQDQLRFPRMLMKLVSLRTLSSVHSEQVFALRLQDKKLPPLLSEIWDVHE
Chain of Nuclear receptor subfamily 1 group I member 3 (Homo sapiens) (Q14994 whole entry, looked up, the tested form may be a part): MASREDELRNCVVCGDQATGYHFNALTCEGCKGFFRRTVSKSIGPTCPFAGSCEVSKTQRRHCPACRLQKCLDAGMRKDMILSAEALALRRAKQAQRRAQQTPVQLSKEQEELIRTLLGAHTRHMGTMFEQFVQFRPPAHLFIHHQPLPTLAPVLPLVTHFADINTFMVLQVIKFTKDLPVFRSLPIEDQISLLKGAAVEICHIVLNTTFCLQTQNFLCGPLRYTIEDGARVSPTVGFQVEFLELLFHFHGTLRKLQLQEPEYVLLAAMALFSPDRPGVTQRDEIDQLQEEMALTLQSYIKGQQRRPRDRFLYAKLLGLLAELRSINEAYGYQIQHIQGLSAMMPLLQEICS
Chain of Nuclear receptor subfamily 4 group A member 2 (Homo sapiens) (P43354 whole entry, looked up, the tested form may be a part): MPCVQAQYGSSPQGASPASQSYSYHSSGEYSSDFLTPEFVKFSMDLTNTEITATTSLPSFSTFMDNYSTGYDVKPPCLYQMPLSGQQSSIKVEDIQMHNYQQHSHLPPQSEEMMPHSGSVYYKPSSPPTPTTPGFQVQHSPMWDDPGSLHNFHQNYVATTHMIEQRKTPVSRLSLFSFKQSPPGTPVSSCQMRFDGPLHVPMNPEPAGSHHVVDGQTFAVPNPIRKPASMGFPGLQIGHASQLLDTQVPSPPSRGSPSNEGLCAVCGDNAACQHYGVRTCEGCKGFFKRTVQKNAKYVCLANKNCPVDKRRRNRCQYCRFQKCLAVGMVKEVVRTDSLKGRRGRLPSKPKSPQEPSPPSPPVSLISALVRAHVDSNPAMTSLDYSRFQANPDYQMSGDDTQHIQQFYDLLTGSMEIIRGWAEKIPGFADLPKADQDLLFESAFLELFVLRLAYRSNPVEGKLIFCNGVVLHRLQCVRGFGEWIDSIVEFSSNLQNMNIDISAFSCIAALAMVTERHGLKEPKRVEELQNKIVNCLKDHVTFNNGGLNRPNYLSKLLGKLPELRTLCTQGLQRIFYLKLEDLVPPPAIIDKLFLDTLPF
Chain of Bile acid receptor (Homo sapiens) (Q96RI1 whole entry, looked up, the tested form may be a part): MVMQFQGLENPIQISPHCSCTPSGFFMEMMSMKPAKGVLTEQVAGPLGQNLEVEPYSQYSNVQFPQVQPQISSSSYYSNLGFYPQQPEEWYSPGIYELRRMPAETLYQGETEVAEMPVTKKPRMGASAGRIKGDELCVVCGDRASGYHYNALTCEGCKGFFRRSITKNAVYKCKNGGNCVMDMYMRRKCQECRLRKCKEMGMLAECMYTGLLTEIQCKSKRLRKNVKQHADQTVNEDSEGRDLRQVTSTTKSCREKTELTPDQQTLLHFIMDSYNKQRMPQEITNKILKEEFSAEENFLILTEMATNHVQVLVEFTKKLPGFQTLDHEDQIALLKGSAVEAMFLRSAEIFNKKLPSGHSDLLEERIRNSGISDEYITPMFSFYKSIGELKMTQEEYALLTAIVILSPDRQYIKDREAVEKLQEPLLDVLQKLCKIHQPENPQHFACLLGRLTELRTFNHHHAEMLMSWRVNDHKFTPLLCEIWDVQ
Chain of Estrogen receptor (Homo sapiens) (P03372 whole entry, looked up, the tested form may be a part): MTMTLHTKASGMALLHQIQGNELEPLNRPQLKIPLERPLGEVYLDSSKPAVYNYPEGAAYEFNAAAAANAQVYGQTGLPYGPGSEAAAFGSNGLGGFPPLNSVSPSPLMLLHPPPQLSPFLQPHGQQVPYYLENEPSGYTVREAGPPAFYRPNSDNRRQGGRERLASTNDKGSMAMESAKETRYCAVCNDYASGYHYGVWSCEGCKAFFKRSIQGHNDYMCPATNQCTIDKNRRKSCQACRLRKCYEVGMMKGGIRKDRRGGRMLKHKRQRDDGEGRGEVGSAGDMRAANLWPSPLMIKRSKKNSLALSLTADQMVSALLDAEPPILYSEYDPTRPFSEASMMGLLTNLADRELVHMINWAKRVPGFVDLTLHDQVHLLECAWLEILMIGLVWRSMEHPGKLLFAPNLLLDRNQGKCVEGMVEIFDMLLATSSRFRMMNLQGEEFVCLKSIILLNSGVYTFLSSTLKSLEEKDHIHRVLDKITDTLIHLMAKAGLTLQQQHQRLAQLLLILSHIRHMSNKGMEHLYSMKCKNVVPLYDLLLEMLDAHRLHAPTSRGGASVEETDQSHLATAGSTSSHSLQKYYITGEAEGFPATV
Chain of X-box-binding protein 1 (Homo sapiens) (P17861 whole entry, looked up): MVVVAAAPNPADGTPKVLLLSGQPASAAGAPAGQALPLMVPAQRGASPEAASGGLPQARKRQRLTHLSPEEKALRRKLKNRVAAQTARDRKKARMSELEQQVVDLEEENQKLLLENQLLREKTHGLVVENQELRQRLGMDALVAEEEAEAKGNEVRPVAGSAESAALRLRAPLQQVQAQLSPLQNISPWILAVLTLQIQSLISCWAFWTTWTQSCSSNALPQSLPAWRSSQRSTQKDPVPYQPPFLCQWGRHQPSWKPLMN
Chain of Glucocorticoid receptor (Homo sapiens) (P04150 whole entry, looked up, the tested form may be a part): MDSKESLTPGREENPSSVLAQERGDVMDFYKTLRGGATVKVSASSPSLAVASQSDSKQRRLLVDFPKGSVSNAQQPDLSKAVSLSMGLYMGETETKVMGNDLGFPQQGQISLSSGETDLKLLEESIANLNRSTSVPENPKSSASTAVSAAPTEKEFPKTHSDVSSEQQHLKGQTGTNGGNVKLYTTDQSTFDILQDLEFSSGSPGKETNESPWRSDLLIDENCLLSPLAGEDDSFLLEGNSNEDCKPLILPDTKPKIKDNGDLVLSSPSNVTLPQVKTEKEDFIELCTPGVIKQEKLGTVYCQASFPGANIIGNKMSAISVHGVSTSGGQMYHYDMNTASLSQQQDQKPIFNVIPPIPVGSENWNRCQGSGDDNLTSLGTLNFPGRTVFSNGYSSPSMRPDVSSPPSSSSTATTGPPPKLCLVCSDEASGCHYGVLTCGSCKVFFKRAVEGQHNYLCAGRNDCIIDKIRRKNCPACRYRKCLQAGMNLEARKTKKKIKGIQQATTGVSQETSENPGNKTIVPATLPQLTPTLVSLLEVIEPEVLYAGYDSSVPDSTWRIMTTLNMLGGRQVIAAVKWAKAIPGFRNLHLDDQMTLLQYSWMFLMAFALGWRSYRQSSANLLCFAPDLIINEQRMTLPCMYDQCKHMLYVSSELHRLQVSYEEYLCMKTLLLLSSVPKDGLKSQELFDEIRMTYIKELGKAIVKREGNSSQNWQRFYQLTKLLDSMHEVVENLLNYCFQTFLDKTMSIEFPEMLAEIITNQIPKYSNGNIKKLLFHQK
Chain of Hepatocyte nuclear factor 4-alpha (Homo sapiens) (P41235 whole entry, looked up): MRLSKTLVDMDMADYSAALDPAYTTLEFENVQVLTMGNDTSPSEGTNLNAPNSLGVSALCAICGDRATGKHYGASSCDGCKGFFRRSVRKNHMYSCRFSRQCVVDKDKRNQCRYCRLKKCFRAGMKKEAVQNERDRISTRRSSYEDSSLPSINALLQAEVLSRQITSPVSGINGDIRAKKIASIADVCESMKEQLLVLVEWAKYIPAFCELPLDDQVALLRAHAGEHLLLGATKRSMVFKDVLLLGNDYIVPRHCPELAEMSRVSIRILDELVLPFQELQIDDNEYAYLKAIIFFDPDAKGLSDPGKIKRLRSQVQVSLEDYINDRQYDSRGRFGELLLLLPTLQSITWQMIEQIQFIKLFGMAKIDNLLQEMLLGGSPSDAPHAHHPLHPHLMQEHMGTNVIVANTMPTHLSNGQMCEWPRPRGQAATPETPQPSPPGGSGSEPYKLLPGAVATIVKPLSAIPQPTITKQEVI
Chain of Androgen receptor (Homo sapiens) (P10275 whole entry, looked up, the tested form may be a part): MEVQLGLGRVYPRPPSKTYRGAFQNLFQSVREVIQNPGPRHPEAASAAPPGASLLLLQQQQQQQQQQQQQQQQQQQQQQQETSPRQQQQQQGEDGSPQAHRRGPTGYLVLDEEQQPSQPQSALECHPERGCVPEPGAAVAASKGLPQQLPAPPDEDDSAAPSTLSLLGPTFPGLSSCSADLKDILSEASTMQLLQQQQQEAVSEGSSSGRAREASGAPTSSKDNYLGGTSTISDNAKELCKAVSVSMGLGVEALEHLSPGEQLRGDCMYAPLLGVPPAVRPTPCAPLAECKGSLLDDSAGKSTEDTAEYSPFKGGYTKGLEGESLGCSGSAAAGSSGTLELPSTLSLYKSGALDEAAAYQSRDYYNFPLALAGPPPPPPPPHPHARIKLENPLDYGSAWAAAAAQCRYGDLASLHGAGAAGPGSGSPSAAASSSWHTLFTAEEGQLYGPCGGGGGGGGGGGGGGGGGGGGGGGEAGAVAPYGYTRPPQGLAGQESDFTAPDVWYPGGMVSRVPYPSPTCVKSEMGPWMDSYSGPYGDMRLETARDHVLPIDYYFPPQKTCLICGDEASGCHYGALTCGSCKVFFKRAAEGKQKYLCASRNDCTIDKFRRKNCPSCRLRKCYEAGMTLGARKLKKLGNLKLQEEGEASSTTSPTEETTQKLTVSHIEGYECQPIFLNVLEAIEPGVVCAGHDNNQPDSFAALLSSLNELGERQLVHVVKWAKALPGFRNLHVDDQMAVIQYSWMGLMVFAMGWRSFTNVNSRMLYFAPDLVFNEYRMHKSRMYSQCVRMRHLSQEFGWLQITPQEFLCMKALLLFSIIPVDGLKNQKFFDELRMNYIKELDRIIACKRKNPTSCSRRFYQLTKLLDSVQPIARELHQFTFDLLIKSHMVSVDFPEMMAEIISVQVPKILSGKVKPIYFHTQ

Consider `CCCCOCCOP(=O)(OCCOCCCC)OCCOCCCC`, for which the outcome in assay [1], in assay [2], in assay [3], in [4], in [5] and in assay [6] was inactive. Also, the call in [7], in assay [8], in [9], in [10], in assay [11] and in assay [12] was inactive. Also, the outcome in assay [13] was inactive.
As for `COC(=O)C(F)(F)C(F)(F)OC(F)(C(F)(F)F)C(F)(F)OC(F)=C(F)F` (stereo not given), the concentration at half-maximal activity (AC50) is 9.92 µM (active) in assay [1]; 87.4 µM (active) in [3]; 18.3 µM (active) in [4]; 30.3 µM (active) and 13.7 µM (active) in assay [6]. Moreover, the compound was called inactive in assay [1], in assay [2], in assay [3], in assay [4], in assay [5] and in assay [6]. The compound was called inactive in assay [14], in assay [7], in assay [15], in [16], in assay [8] and in assay [17]. The compound was called inactive in [9], in assay [18], in [10], in [11], in assay [12] and in assay [13]. In assay [19], the outcome was inactive.
Turning to `CCCCN(CC)C(=O)SCCC`, the compound was classed as inactive in assay [1], in [2], in [3], in assay [4], in assay [5] and in assay [7]. For the same compound, the outcome in assay [15], in assay [16], in [9], in assay [10] and in assay [13] was inactive. Moreover, the AC50 in assay [6] is 100 µM (active).
On to `O=C(O)C(F)(F)C(F)(F)C(=O)O`, for which the compound was called inactive in assay [1], in assay [2], in assay [3], in [4], in assay [5] and in assay [6]. In addition, the result in assay [7], in assay [17], in [18], in assay [20], in [10] and in [12] was inactive.
